aSyn rescue: inhibitors of alpha-synuclein toxicity in yeast | 370,000 tested, 0.14% active | Potency, µM (titrated, usually from 46.1 µM), for the others: top-dose growth rescue (activation), most hits filed as activators | Yeast expressing alpha-synuclein, growth rescue, BacTiter-Glo, 24 h; further: % of control where 0% means no effect; nearly all actives have a fitted effect of over 65% in size
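Readout is rescue of growth in alpha-synuclein-expressing yeast, so inhibitors of toxicity appear as activators. Growth after 24 hr at 30 deg C in galactose medium is quantified by luminescence.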
Abeta yeast res: A-beta toxicity reversal in yeast | yeast expressing A-beta42, growth rescue, OD600, 48 h; response scale: 0% DMSO, 100% iron-clioquinol control | AID 1347071 | Potency, µM (series often up to 46.1 µM), usual class: activators | 410,000 tested, 0.063% active; further: nearly all actives have a fitted effect of over 55% in size
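Growth rescue measured by 600 nm absorbance after 48 h yeast culture at 30 C with compound. Values normalized between DMSO and an equimolar ferric chloride plus clioquinol control.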
TDP-43 yeast inh: TDP-43 toxicity inhibition in yeast. Potency, µM (titrated, usually from 46.1 µM), inactives show top-dose growth rescue (activation), most hits filed as activators. AID 652104. TDP-43 expressing yeast growth rescue, BacTiter-Glo, 24 h. 410,000 tested, 1.8% active; further: % of control where 0% means no effect; nearly all actives have a fitted effect of over 50% in size
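Galactose-induced TDP-43 yeast, OD600=0.02, compound pinned; 24 hr, 30 deg C; BacTiter-Glo luminescence for growth. Inhibitors of TDP-43 toxicity read as activators.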
FUS suppressor: suppressors of FUS proteinopathy in yeast; S. cerevisiae FUS-expressing, growth rescue, OD600, 24 h; Potency, µM (series often up to 76.6 µM), hits mostly activators; 390,000 tested, 0.24% active; AID 1347120;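 further: plate controls were DMSO vehicle for no effect and reference control for full effect; nearly all actives have a fitted effect of over 55% in size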
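Cultures pregrown in 2.5% raffinose medium are shifted to minimal medium containing 2% galactose to express toxic FUS. Compounds are tested at several concentrations. After 24hr at 30C, growth is quantified at 600 nm absorbance.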
The depositor's hits bear a star; i = inactive; ? = inconclusive; . = not tested or not shown. Only some compounds are listed: those with a hit (about 2.1% of all), similar ones and a draw of the others. The call rests on the fitted dose curve; in most records, active means well fitted curve in the direction sought with a large enough effect; inconclusive means small, poorly fitted or top-dose-only effect, or another doubt; inactive means no such curve, though single readings can be large; an effect the other way counts as inactive or inconclusive. Potency means the concentration at half of the fitted maximal effect.

SMILES	aSyn rescue	Abeta yeast res	TDP-43 yeast inh	FUS suppressor
CCCCn1c(NC(=O)c2ccccc2)nc2ccccc21	25.1µM*	i	?	i
COc1ccccc1CNC(=O)C1CCCN(c2nnc(-n3c(C)ccc3C)s2)C1 (stereo not drawn)	.	i	2.7%	i
CC1CCCN(S(=O)(=O)c2ccc(CN3C(=O)c4cccnc4C3=O)cc2)C1 (stereo not drawn)	0.562µM*	i	?	i
Cc1ccc2oc(=O)n(CCCOc3ccccc3)c2c1	8.0%	i	35.5µM*	i
COc1ccc(Cc2c(-c3ccco3)nc3ccc(Cl)cn23)c(C)c1	22.7%	i	22.4µM*	i
O=C(COCc1cc(-c2ccco2)on1)Nc1ccc(OC(F)(F)F)cc1	.	i	18.1%	i
COc1ccc(NC(=O)C(Cl)=C(Cl)Cl)cn1	6.3%	i	12.6µM*	i
Cc1cc2c(NC3CCCCC3)ncnc2s1	-10.9%	i	11.2µM*	i
COc1cc(NC(=O)CCCN2C(=O)CCn3nc(-c4cn(C)c5ccccc45)cc32)cc(OC)c1	.	i	-6.4%	?
Cc1ccc(-c2ccc(=O)n(CCC(=O)NCCc3ccccc3)n2)cc1	19.0%	i	3.3%	i
CC(C)(C)N1C(=O)[C@H]2[C@@H](c3ccc(Br)cc3)N3C(=O)N(c4cccc(Br)c4)C(=O)[C@@]3(Cc3ccccc3)[C@H]2C1=O	1.2%	i	6.8%	5.01µM*
COc1ccc(C=O)cc1C1=CC(=O)C[C@H](c2ccc(Cl)cc2)C1	2.8%	i	20µM*	?
COc1ccccc1N1CCN(C(=O)c2cc(C3CC3)on2)CC1	1.2%	i	12.6µM*	i
COC1=CC(=O)c2c(ccc3ncnc(N)c23)C1=O	-67.4%	i	26.3%	.
Cc1cccc(NC(=O)CCn2cnnn2)c1C	.	i	-11.5%	i
N#C/C(=C\c1ccc(F)cc1)C(=O)NCC1CCCO1 (stereo not drawn)	.	?	15.3%	i
S=C(NCCSCc1ccc(Cl)cc1)Nc1ccccc1	-14.9%	i	25.1µM*	.
COc1ccc(NC(=O)CNC(=O)Cn2ccc3ccccc3c2=O)cc1OC	.	i	7.0%	i
Cc1ccc(Cl)cc1N1CCN(C(=O)c2ccc3nc(N4CCC(C)CC4)sc3c2)CC1	.	i	3.1%	?
COc1cc(NS(=O)(=O)c2ccc(C)cc2)c2ncccc2c1	?	i	11.2µM*	i
O=C(c1ccco1)N1CCN(c2nc3ccc(Cl)cc3s2)CC1	.	i	11.2µM*	i
CC(Oc1ccccc1)C(=O)Nc1ccc(C(=O)OCc2cc(=O)n3ccsc3n2)cc1 (stereo not drawn)	.	i	20µM*	?
Cc1cccc2sc(N(Cc3cccnc3)C(=O)COc3ccccc3)nc12	.	i	11.2µM*	i
CCCCN1CCS(=O)(=O)N(Cc2ccc(Cl)cc2)C(C(=O)OC)C1 (stereo not drawn)	.	.	.	i
C=C1C(=O)[C@]23C[C@H]1CCC2[C@]1(C)CCC[C@@](C)(C(=O)O)C1C[C@@H]3O (stereo partly drawn)	?	i	?	i
SMILES	aSyn rescue	Abeta yeast res	TDP-43 yeast inh	FUS suppressor
O=C(/C=C/c1c(F)cccc1Cl)c1ccc(O)cc1	?	?	7.94µM*	i
CC(=O)Nc1ccc(CN2C(=O)C(Cc3ccccc3)ON=C2c2ncccc2C)cc1 (stereo not drawn)	-0.1%	i	19.6%	i
COc1ccc2c(c1)c1c(c(=O)n(Cc3ccccc3)c(=O)n1Cc1ccc(C)cc1)n2C	.	i	17.6%	i
COc1cc(/C=C(\C#N)C(=O)NC2CCCCC2C)ccc1OS(=O)(=O)c1ccc(C)cc1 (stereo not drawn)	-0.1%	i	15.4%	i
O=[N+]([O-])c1ccc(/C=C2\C=C(C(O)c3ccc([N+](=O)[O-])cc3)c3ccccc32)cc1 (stereo not drawn)	12.8%	.	.	.
CC(C)(C)Cc1c(-c2ccco2)nc2ccc(Cl)cn12	?	i	11.2µM*	i
COc1ccc(-c2csc(C(O)c3ccc(F)c(F)c3)n2)cc1 (stereo not drawn)	11.2µM*	i	?	i
COc1ccc(-c2nnc(SCc3ccccc3F)o2)cc1	5.1%	i	11.2µM*	i
Clc1cccc(-n2cc(-c3ccccc3)c3c(N4CCCCC4)ncnc32)c1	.	i	?	i
O=C(CSc1nnnn1-c1ccccc1)NC1CCCc2ccccc21 (stereo not drawn)	5.8%	?	11.2µM*	i
CCC(C)NC(=O)c1ccc2nc(CCc3ccccc3)oc2c1 (stereo not drawn)	.	i	22.5%	i
CCNC(=S)N/N=C/c1cc(C)ccc1C	2.3%	4.47µM*	22.3%	i
COc1ccc2c(C)c(CCC(=O)NCCc3ccc(Cl)cc3)c(=O)oc2c1	.	i	22.4µM*	i
COc1ccc2c(c1)N=C(c1[nH]c3ccccc3c1CCN1C(=O)c3ccccc3C1=O)[C@]2(O)CCN1C(=O)c2ccccc2C1=O	.	.	.	17.8µM*
COc1ccc(CCNC(=S)Nc2cccc(C)c2C)cc1	?	i	?	.
C/C(=N\NC(=S)NCc1ccccc1)c1ccccc1F	-7.6%	11.2µM*	-11.1%	i
CN1C(=O)c2cc(NC(=O)Nc3ccc(F)c(F)c3)ccc2OC[C@H]2O[C@@H](CC(=O)O)CC[C@H]21	.	.	.	i
COc1ccc([C@H]2CC(=O)C=C(c3ccccc3)C2)cc1OC	0.6%	i	?	i
COc1ccc(-c2csc(Nc3ncccc3C)n2)cc1	-40.9%	i	24.3%	i
CCOC(=O)c1cccc(NC(=O)CN(C)S(=O)(=O)c2ccc(C)c(C)c2)c1	.	.	.	i
C=CCn1c(C)cc(C(=O)CSc2nnc(NCc3ccccc3)s2)c1C	1.6%	?	11.2µM*	i
Cc1ccc(SC[C@H](C)CN2CCC(NC(=O)OCc3ccccc3)CCC2=O)cc1 (stereo partly drawn)	25.1µM*	i	?	?
C=CCC[C@@H](Cc1ccc(F)cc1)C(=O)OC[C@@H]1CCCN1C(=O)[C@@H](CC=C)CC(=O)N[C@@H](CO)Cc1ccccc1	-1.4%	i	12.6µM*	22.4µM*
Cc1onc(-c2c(F)cccc2Cl)c1C(=O)c1ccc(F)cc1	15.7%	i	12.6µM*	i
Cc1cc(-c2ccc(S(=O)(=O)Nc3ccccc3C)cc2)on1	.	i	23.0%	i
SMILES	aSyn rescue	Abeta yeast res	TDP-43 yeast inh	FUS suppressor
O=C(Nc1nnc(SCc2ccc(F)cc2)s1)c1ccccn1	4.47µM*	i	-27.1%	i
COc1ccc(-c2nc(C)c(CCNC(=O)c3cccs3)s2)cc1	-5.6%	i	14.1µM*	i
Cc1ccc(S(=O)(=O)Nc2c(C)cc([N+](=O)[O-])cc2C)cc1	17.9%	i	14.1µM*	.
COc1ccc(N2CCN(C(=O)CSc3nc(-c4ccc(C(C)C)cc4)no3)CC2)cc1	.	i	11.1%	i
COc1cc(OC)c(NC(=O)Cn2c(=O)oc3cc(S(=O)(=O)N4CCCC4)ccc32)cc1Cl	.	i	5.3%	i
COc1ccccc1-c1nnc2n(CCc3ccccc3)c(=O)c3ccccc3n12	.	i	?	i
COc1ccc(OC)c(CCNC(=O)C(C)n2c(C)c3cnn(-c4ccccc4)c(=O)c3c2C)c1 (stereo not drawn)	.	i	12.3%	i
CCCC[C@H](C(=O)N(C)c1cccc(OC)c1)[C@@H](O)c1ccc(C(C)=O)cc1	.	.	.	i
CSc1nnc(NC(=O)c2nc(S(=O)(=O)Cc3ccccc3F)ncc2Cl)s1	13.9%	i	25.3%	i
CCOc1cc(C=NN=C2c3ccccc3-c3ccccc32)ccc1O	22.1%	i	14.1µM*	.
Cc1csc(NC(=O)c2cc3c(s2)CCCC3)n1	-37.0%	i	28.2µM*	i
